This is one part of the list. A number with no mark means an inactive call. The source made the active and inactive calls.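 The calls were made as follows: active = inhibition at or below a set negative limit, negative inhibition meaning the enzyme was activated; inactive = the rest.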

Usually inhibition stands for the relative decrease from the control value, in per cent.

In the assay the target is Hexokinase HKDC1 (Homo sapiens) (UniProt Q2TB90). The experiment in a line: HKDC1 hexokinase activators, confirmation, biochemical, single concentration (AID 504708). The following applies: recombinant HKDC1, G6PDH/diaphorase resazurin fluorescence; at 20 µM; active compounds read low.
Hexokinase HKDC1 (Homo sapiens), sequence (Q2TB90 whole entry, looked up): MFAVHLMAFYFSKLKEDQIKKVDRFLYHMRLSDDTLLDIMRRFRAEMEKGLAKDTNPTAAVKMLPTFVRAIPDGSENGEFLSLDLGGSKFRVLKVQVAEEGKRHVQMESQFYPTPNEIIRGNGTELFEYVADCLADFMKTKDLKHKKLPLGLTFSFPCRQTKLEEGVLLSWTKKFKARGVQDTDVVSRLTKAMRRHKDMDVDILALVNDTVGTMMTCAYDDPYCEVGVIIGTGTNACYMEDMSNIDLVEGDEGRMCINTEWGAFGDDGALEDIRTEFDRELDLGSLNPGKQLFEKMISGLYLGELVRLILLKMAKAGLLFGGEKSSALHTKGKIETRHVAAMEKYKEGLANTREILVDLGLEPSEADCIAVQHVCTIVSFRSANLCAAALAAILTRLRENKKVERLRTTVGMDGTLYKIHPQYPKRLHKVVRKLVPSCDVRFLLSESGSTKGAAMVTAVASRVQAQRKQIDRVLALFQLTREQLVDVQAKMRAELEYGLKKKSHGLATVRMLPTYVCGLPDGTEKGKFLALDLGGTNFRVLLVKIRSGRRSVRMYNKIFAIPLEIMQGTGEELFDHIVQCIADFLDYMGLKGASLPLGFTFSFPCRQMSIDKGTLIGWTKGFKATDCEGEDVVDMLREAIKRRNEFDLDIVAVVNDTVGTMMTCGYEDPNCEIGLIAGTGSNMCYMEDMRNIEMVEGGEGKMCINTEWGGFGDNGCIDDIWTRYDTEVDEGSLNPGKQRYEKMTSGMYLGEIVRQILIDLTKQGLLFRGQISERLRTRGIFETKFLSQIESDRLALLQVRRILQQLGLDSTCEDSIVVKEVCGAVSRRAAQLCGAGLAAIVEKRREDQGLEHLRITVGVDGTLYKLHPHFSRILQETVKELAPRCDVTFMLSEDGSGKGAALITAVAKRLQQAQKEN

As for `O=C1NC(=O)N(c2ccc(F)cc2)C(=O)/C1=C/c1ccc2c(c1)CCCN2Cc1ccccc1`, the inhibition was 1.36%.

For `CC(=O)OC1C2(CC3N4C(=O)C5(CO)SSC4(CC31O)C(=O)N5C)OC(C)C(C)(C)C2=O` (configuration not stated), the inhibition is -77% (active).

Values taken from PubChem BioAssay AID504708 (Sanford-Burnham Center for Chemical Genomics, 2011).
